From the antibiotic and cytotoxicity screens of Wong et al. (2023)
Hit rate of the full screen: of about 39,000 compounds, about 1,500 (3.8%) were called active. This excerpt belongs to a sample that is enriched for actives.

system: HSkMC (human skeletal muscle cells); test: cytotoxicity call (relative viability < 0.9); conditions: 10 µM

SMILES	cytotoxicity call
C[C@H]1CN([C@@H](C)CO)C(=O)Cc2cc(NS(=O)(=O)c3ccc(F)cc3)ccc2O[C@@H]1CN(C)Cc1ccc(Oc2ccccc2)cc1	inactive
CNC(=O)C[C@@H]1CC[C@@H]2[C@H](COC[C@H](O)CN2C(=O)c2ccccn2)O1	inactive
Cc1ccc(S(=O)(=O)Nc2ccc3c(c2)C(=O)N([C@H](C)CO)C[C@@H](C)[C@@H](CN(C)Cc2ccc(C(F)(F)F)cc2)O3)cc1	active
O=C(C[C@H]1CC[C@H]2[C@@H](COC[C@H](O)CN2C(=O)c2cnccn2)O1)NCc1ccc(Oc2ccccc2)cc1	inactive
CC(C)NC(=O)N(C)C[C@@H]1Oc2ccc(NC(=O)C3CCCCC3)cc2C(=O)N([C@H](C)CO)C[C@@H]1C	inactive
C[C@@H]1CN([C@@H](C)CO)C(=O)c2cccc(NC(=O)Nc3cccc4ccccc34)c2O[C@H]1CN(C)C(=O)Nc1ccccc1	active
Nc1ncnc2c1ncn2C1OC(COP(=O)(O)OP(=O)([O-])OP(=O)([O-])O)C(O)C1O.[Na+].[Na+] (stereo unspecified)	inactive
Clc1ccc(C(c2ccc(Cl)cc2)[n+]2ccn(C[C@@H](OCc3ccc(Cl)cc3Cl)c3ccc(Cl)cc3Cl)c2)cc1	active
C[C@@H]1CN([C@H](C)CO)C(=O)CCCn2nncc2CO[C@@H]1CN(C)Cc1ccc(C(=O)Nc2ccccc2N)cc1	inactive
C[C@H]1CN([C@@H](C)CO)C(=O)Cc2cc(NS(=O)(=O)c3cccs3)ccc2O[C@@H]1CN(C)Cc1ccc(Oc2ccccc2)cc1	inactive
COc1ccc(NC(=O)N(C)C[C@H]2Oc3c(NC(=O)c4cnccn4)cccc3C(=O)N([C@@H](C)CO)C[C@H]2C)cc1	inactive
CCc1nc2ccc(C(=O)NCCOc3ccc(OC)cc3)cn2c1N(CC)Cc1cccc(Br)c1	inactive
C[C@H](CO)N1C[C@H](C)[C@@H](CN(C)Cc2ccc(C(F)(F)F)cc2)OCCCC[C@H](C)Oc2ccc(NC(=O)Cc3ccccc3)cc2C1=O	active
Fc1ccccc1-c1nc2ccn(Cc3ccc(-c4ccc(C(F)(F)F)cc4C(F)(F)F)nn3)cc-2n1	active
Cn1nnc(NCc2ccccc2)n1	inactive
COc1ccc(NC(=O)Nc2ccc3c(c2)C(=O)N([C@H](C)CO)C[C@@H](C)[C@@H](CN(C)Cc2ccc(C(=O)O)cc2)OCCCC[C@H](C)O3)cc1	inactive
C[C@@H]1CCCCO[C@@H](CN(C)Cc2ccc(C(F)(F)F)cc2)[C@@H](C)CN([C@@H](C)CO)C(=O)c2cc(NC(=O)Cc3ccccc3)ccc2O1	inactive
Cc1noc(C)c1S(=O)(=O)N(C)C[C@H]1OCCCC[C@@H](C)Oc2ccc(NC(=O)Nc3ccccc3)cc2C(=O)N([C@H](C)CO)C[C@@H]1C	inactive
C[C@@H]1CN([C@@H](C)CO)C(=O)Cc2cc(NC(=O)Nc3ccc(C(F)(F)F)cc3)ccc2O[C@H]1CN(C)Cc1ccc(Oc2ccccc2)cc1	active
O=C(C[C@@H]1C[C@H]2c3cc(NC(=O)Nc4ccc(C(F)(F)F)cc4)ccc3O[C@H]2[C@H](CO)O1)NCCc1ccccc1	active
COc1cccc(S(=O)(=O)N[C@H]2CC[C@@H](CCn3cc(-c4ccccc4OC)nn3)O[C@@H]2CO)c1	inactive
CCN(CC)[C@H]1CCS(=O)(=O)C1	inactive

SMILES	cytotoxicity call
COc1ccccc1C#Cc1cnc2c(c1)C(=O)N([C@H](C)CO)C[C@@H](C)[C@H](CN(C)S(=O)(=O)c1cn(C)cn1)O2	active
C[C@H]1CN([C@@H](C)CO)C(=O)c2cc(NC(=O)Nc3cccc4ccccc34)ccc2O[C@@H]1CN(C)S(=O)(=O)c1cccs1	inactive
C[C@@H]1CCCCO[C@H](CN(C)C(=O)Nc2ccc(F)cc2)[C@@H](C)CN([C@H](C)CO)C(=O)c2cc(NC(=O)Nc3cccc4ccccc34)ccc2O1	inactive
C[C@@H]1CCCCO[C@@H](CN(C)C(=O)Nc2ccc3c(c2)OCO3)[C@H](C)CN([C@H](C)CO)C(=O)c2cc(NC(=O)Cc3ccccc3)ccc2O1	inactive
Cc1noc(C)c1NC(=O)Nc1ccc2c(c1)C(=O)N([C@@H](C)CO)C[C@H](C)[C@H](CN(C)Cc1ccc(C(=O)O)cc1)OCCCC[C@@H](C)O2	inactive
COc1cc2ncnc(Nc3ccc(F)c(Cl)c3)c2cc1OCCCN1CCOCC1	inactive
COc1ccc(NC(=O)Nc2ccc3c(c2)CC(=O)N([C@H](C)CO)C[C@H](C)[C@H](CN(C)Cc2ccc(-c4ccccc4)cc2)O3)cc1	inactive
C[C@@H]1CN([C@H](C)CO)C(=O)c2cc(NC(=O)Nc3ccc(C(F)(F)F)cc3)ccc2O[C@@H](C)CCCCO[C@@H]1CN(C)S(=O)(=O)c1cn(C)cn1	inactive
C[C@@H]1CCCCO[C@@H](CN(C)S(=O)(=O)c2cn(C)cn2)[C@@H](C)CN([C@@H](C)CO)C(=O)c2cc(NC(=O)Nc3ccc(C(F)(F)F)cc3)ccc2O1	inactive
C[C@@H]1CCCCO[C@H](CN(C)Cc2ccc(C(F)(F)F)cc2)[C@H](C)CN([C@@H](C)CO)C(=O)c2cc(NS(=O)(=O)c3ccc(F)cc3)ccc2O1	active
CO[C@H]1CN(C)C(=O)c2cc(NS(=O)(=O)CC(F)(F)F)ccc2OC[C@@H](C)N(C(=O)NC(C)C)C[C@@H]1C	inactive
C[C@H]1CN([C@@H](C)CO)C(=O)Cc2cc(NC(=O)Nc3ccc(Cl)c(Cl)c3)ccc2O[C@H]1CN(C)S(=O)(=O)c1ccc(Cl)cc1	active
Cc1cc(C(=O)O)cc(S(N)(=O)=O)c1	inactive
Nc1ccc(S(N)(=O)=O)cc1	inactive
C[C@@H]1CN([C@H](C)CO)S(=O)(=O)c2ccc(C#C[C@@H](C)O)cc2O[C@H]1CN(C)C	inactive
COc1cccc2c1C(=O)c1c(O)c3c(c(O)c1C2=O)CC(O)(C(C)=O)CC3OC1CC(N)C(O)C(C)O1.Cl (stereo unspecified)	inactive
O=C(NO)c1cn(CC(=O)N2CCC3(CC2)C(=O)NCN3c2ccccc2)nn1	inactive
c1ccc(CCN2CCNCC2)nc1	inactive
Cc1noc(C)c1NC(=O)Nc1ccc2c(c1)C(=O)N([C@@H](C)CO)C[C@H](C)[C@H](CN(C)C(=O)Nc1ccc(C(F)(F)F)cc1)OCCCC[C@H](C)O2	inactive
COc1ccc(CN(C)C[C@H]2Oc3ccc(NC(=O)Nc4ccc(C(F)(F)F)cc4)cc3CC(=O)N([C@@H](C)CO)C[C@H]2C)cc1	active
Cc1ccc(S(=O)(=O)N(C)C[C@@H]2Oc3ccc(NC(=O)CCCN(C)C)cc3CC(=O)N([C@@H](C)CO)C[C@H]2C)cc1	inactive
C[C@@H]1CCCCO[C@@H](CN(C)C(=O)C2CCCCC2)[C@@H](C)CN([C@@H](C)CO)C(=O)c2cc(NC(=O)Cc3ccccc3)ccc2O1	inactive

SMILES	cytotoxicity call
C[C@H]1CCCCO[C@@H](CN(C)C(=O)NC2CCCCC2)[C@@H](C)CN([C@@H](C)CO)C(=O)c2cc(NC(=O)Nc3ccc(C(F)(F)F)cc3)ccc2O1	inactive
C[C@H]1CCCCO[C@@H](CN(C)Cc2ccccc2)[C@@H](C)CN([C@@H](C)CO)C(=O)c2cc(NC(=O)c3ccncc3)ccc2O1	inactive
C[C@@H]1CC[C@@]2(OC1)O[C@H]1C[C@H]3[C@H]4C[C@@H](O)[C@H]5C[C@@H](O[C@@H]6O[C@H](CO)[C@H](O[C@@H]7O[C@H](CO)[C@@H](O)[C@H](O[C@@H]8OC[C@@H](O)[C@H](O)[C@H]8O)[C@H]7O[C@@H]7O[C@H](CO)[C@@H](O[C@@H]8O[C@H](CO)[C@@H](O)[C@H](O)[C@H]8O)[C@H](O)[C@H]7O)[C@H](O)[C@H]6O)CC[C@]5(C)[C@@H]4CC[C@]3(C)[C@H]1[C@@H]2C	active
CCCCCCCCCCCCCCCCOP(=O)([O-])OCC[N+](C)(C)C	inactive
COc1ccccc1S(=O)(=O)N[C@H]1C=C[C@@H](CC(=O)N2CCN(C)CC2)O[C@H]1CO	inactive
C[C@]1(C(=O)NCC(F)(F)F)c2ccccc2C(=O)N(Cc2cc(C(F)(F)F)cc(C(F)(F)F)c2)[C@H]1c1ccc(CO)cc1	inactive
C[C@H]1CN([C@@H](C)CO)C(=O)Cc2cc(NS(=O)(=O)c3cn(C)cn3)ccc2O[C@H]1CN(C)Cc1ccccc1	inactive
COC[C@@H]1CNN1C(=O)c1cc(C)oc1C	inactive
C[C@H](CO)N1C[C@H](C)[C@H](CN(C)S(=O)(=O)c2cccs2)Oc2c(NS(=O)(=O)c3ccccc3)cccc2C1=O	inactive
C[C@@H]1CN([C@@H](C)CO)C(=O)c2cc(NC(=O)Nc3ccccc3)ccc2O[C@@H](C)CCCCO[C@@H]1CN(C)Cc1ccc(C(F)(F)F)cc1	inactive
OC[C@H]1CC[C@@H]2O[C@H](CCc3ccc(C#CCc4ccccc4)cc3)[C@H](n3cc(-c4ccccc4)nn3)C[C@@H]2O1	active
C[C@@H]1CN([C@H](C)CO)C(=O)c2cccc(NS(=O)(=O)c3ccccc3)c2O[C@@H]1CN(C)CC1CC1	inactive
C[C@@H]1CN([C@@H](C)CO)C(=O)c2cccc(NC(=O)Nc3ccccc3)c2O[C@@H]1CN(C)Cc1ccc(-c2ccccc2)cc1	active
CC(C)[C@@H](CC[C@@H](C)[C@H]1CC[C@H]2[C@@H]3[C@H](O)C[C@H]4C[C@@H](NCCCNCCCCN)CC[C@]4(C)[C@H]3CC[C@]12C)OS(=O)(=O)O	active
Cc1ccc(S(=O)(=O)N(C)C[C@H]2Oc3ccc(NC(=O)C4CC4)cc3C(=O)N([C@H](C)CO)C[C@@H]2C)cc1	inactive
C[C@@H]1CN([C@H](C)CO)C(=O)c2cc(NC(=O)Nc3ccccc3)ccc2O[C@@H](C)CCCCO[C@@H]1CN(C)Cc1ccc(Cl)c(Cl)c1	inactive
C[C@H]1CN([C@@H](C)CO)C(=O)c2cccc(NC(=O)Nc3ccc(C(F)(F)F)cc3)c2O[C@@H]1CN(C)C(=O)Nc1cccc2ccccc12	active
O=C(Nc1ncc(SCCN2CCCC2)s1)[C@]1(c2ccc(S(=O)(=O)C3CC3)cc2)C[C@H]1C1CCCCC1	active
O=C(C[C@@H]1CC[C@@H]2[C@H](COC[C@H](O)CN2S(=O)(=O)c2ccccc2)O1)N[C@@H]1CCN(Cc2ccccc2)C1	inactive
Cn1c(=O)c(F)c(Nc2ccc(I)cc2F)c2c(=O)n(C[C@@H](O)CO)cnc21	active
C[C@H]1CN([C@@H](C)CO)C(=O)c2cccc(NC(=O)Nc3ccc(C(F)(F)F)cc3)c2O[C@H]1CN(C)C(=O)NC1CCCCC1	inactive
CCOC(=O)[C@H]1C/C=C/C[C@H](C(=O)OCC)C(=O)O[C@H]2[C@@H](OC)O[C@H](CO)[C@@H](OC(=O)c3c(OC)cccc3OC)[C@@H]2OC1=O	inactive
